Measured values: PubChem BioAssay (NCI)
The panel holds about 83,000 compounds, 20% with a hit somewhere; the sample as a whole holds those more often.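 Growth was measured after 48 h exposure to one concentration of compound in 96-well plates. Values under 10 count as active.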 Unmarked numbers belong to inactive results. Activity calls are given as the source filed them.

Columns and labels:
Assay in all cases: NCI-60 one-dose screen, 48 h (100 = growth as untreated, 0 = no growth, -100 = all killed)
Conditions in all cases: 10 µM unless noted
NCI-H23 lung = test system: NCI-H23 lung
NCI-H226 lung = test system: NCI-H226 lung
NCI-H322M lung = test system: NCI-H322M lung
HOP-62 NSCLC = test system: HOP-62 NSCLC
NCI-H460 lung = test system: NCI-H460 lung
HOP-92 NSCLC = test system: HOP-92 NSCLC
NCI-H522 lung = test system: NCI-H522 lung
A549/ATCC NSCLC = test system: A549/ATCC NSCLC
786-0 renal = test system: 786-0 renal
COLO 205 colon = test system: COLO 205 colon

Compound	growth (NCI-H23 lung)	growth (NCI-H226 lung)	growth (NCI-H322M lung)	growth (HOP-62 NSCLC)	growth (NCI-H460 lung)	growth (HOP-92 NSCLC)	growth (NCI-H522 lung)	growth (A549/ATCC NSCLC)	growth (786-0 renal)	growth (COLO 205 colon)
Cc1cc2nc3c4ccccc4n(CCN(C)C)c3nc2cc1C	8.98% (active)	11.3%	0.121% (active)	2.09% (active)	-32.7% (active)	28.1%	-19.1% (active)	-33.8% (active)	23.2%	-29.8% (active)
CC(C)CSc1oc(-c2ccccc2)nc1S(=O)(=O)c1ccccc1	83.4%	75.7%	99%	94.4%	97.2%	45.8%	70.8%	79.8%	87%	109%
CCNC(=O)Oc1ccc(/C(=C(/C)Cc2ccc(OC)cc2)c2ccc(OCCN3CCCCCC3)cc2)cc1	75.9%	96.2%	95.5%	84.4%	30.6%	40.8%	54.2%	54.9%	72%	28.7%
COc1cccc(/C=C2\COc3ccc(O)cc3C2=O)c1	93.7%	105%	106%	95%	99.6%	91.9%	56.1%	87.4%	78.3%	97.9%
C/C(=N\O)C(=O)NCCCCCC(=O)Nc1ccccc1	99.2%	110%	103%	102%	111%	94.4%	91.1%	97%	94.4%	108%
Cn1cc(-c2nn3cc(-c4ccccc4)nc3s2)c2ccccc21	79.2%	69.5%	71%	61.4%	79.9%	71.9%	38.9%	66.1%	99.4%	73.7%
N#Cc1c(-c2ccccc2)cc(-c2ccccc2)n(CCCC(=O)NO)c1=O	31.2%	13%	35.3%	22.2%	8.19% (active)	30.4%	21.8%	22.8%	17.7%	18.3%
CCOC(=O)c1c(-c2ccc(Cl)cc2)c(C#N)c2c(C#N)c(N)nn2c1N	85.9%	87.4%	83.4%	74.9%	77.3%	63.1%	37.4%	51.3%	82.6%	69.8%
COc1ccccc1-n1c(-c2cc(O)ccc2C)cn2c3c(=O)[nH]c(=O)n(C)c3nc12	90.6%	107%	36%	68.2%	91.6%	-1.51% (active)	44.5%	66.3%	52.8%	84.2%
C#CCOc1ccc2ncnc(Nc3cccc(NC(=O)CCl)c3)c2c1	73.5%	88.3%	92.1%	93.2%	49.2%	85%	38.9%	67%	72.6%	96.7%
CCn1c2ccc(O)cc2c2c(C)c3c[n+](C(C)C)ccc3c(C)c21	36.3%	66.8%	41.8%	43%	9.02% (active)	51.2%	19.9%	69.1%	56.1%	13.1%
Clc1ccc(-c2nc(-c3c[nH]c4ncccc34)cs2)cc1	35% [100 µM]	47.7% [100 µM]	61.7% [100 µM]	6.83% [100 µM] (active)	72.5% [100 µM]	-42.4% [100 µM] (active)	71.7% [100 µM]	55.2% [100 µM]	34.6% [100 µM]	93.2% [100 µM]
CNC(=O)c1cc(Oc2ccc3nc(NC(=O)Nc4ccc(Cl)c(Cl)c4)sc3c2)ccn1	28.9%	23.1%	63.7%	14.7%	30.8%	64.4%	48.4%	10.9%	40.5%	80.8%
CCOC(=O)C(=Cc1cccc(C#N)c1)C(=O)OCC	68.4%	38.1%	91%	115%	95.9%	63.2%	16.7%	75.5%	86.4%	47.1%
N#Cc1nc(-c2ccc(F)cc2)oc1S(=O)(=O)N1CCN(c2ccc(F)cc2)CC1	72.8%	91.7%	100%	109%	102%	123%	43.5%	104%	100%	86.7%
COc1cc(C(=O)/C=C/c2ccc(N3CCN(C)CC3)cc2)cc(OC)c1OC	90%	101%	89.7%	91.4%	100%	98.5%	77.7%	101%	106%	91.3%
CC1=CCC[C@@H]2C1(C)CC[C@H](C)[C@@]2(C)CC1=CC(=O)C(SC(C)(C)C)=CC1=O (stereo not given in full)	81.2%	84.7%	87.6%	97.8%	83.5%	75.2%	62.9%	73.3%	82.4%	100%
CCOC(=O)c1c(NC(=O)c2ccc(C(C)(C)C)cc2)sc2cc(O)ccc12	89.8%	87.9%	87.1%	95.8%	98.1%	96.8%	96.1%	91.9%	-92% (active)	110%
COc1ccc(C2=NN(C(C)=O)C(c3ccc(Oc4ccnc5cc(Cl)ccc45)c(OC)c3)C2)cc1 (stereo not given)	65.9%	-0.374% (active)	26.7%	27.6%	30.7%	-1.54% (active)	46.8%	44.6%	23.9%	47.7%
C=C1C(=O)O[C@H]2[C@H]1CC/C(COC(=O)NCc1ccc(Cn3c(=O)sn(-c4ccc(OC)cc4)c3=O)cc1)=C\CC[C@@]1(C)O[C@@H]21	88.2%	94.8%	97.7%	98.9%	95.2%	-1.01% (active)	-65.4% (active)	97.7%	50.9%	-51.2% (active)
O=C(CCCCl)NNc1nccc(Nc2ccc(S(=O)(=O)Nc3ccncc3)cc2)n1	99.3%	104%	102%	94.6%	109%	98.5%	99.7%	96.6%	95.2%	111%
COc1ccc(C2=Nc3c/c(=C\c4c(O)[nH]c5cc(Cl)ccc45)ccc3=N2)cc1	68.1%	84.1%	91.2%	77.3%	93.6%	77.9%	46%	74.9%	90.8%	3.61% (active)
COc1cc(-c2cc(-c3ccc(Nc4ncnc5cc(Cl)ccc45)cc3)nc(N3CCN(C)CC3)n2)cc(OC)c1OC	108%	50.5%	104%	94.4%	100%	77.7%	85.8%	89.2%	45.2%	90.6%
O=C(O)c1cccc(N/C=C/C(=O)c2cc3cc(Br)ccc3oc2=O)c1	98.1%	94.6%	100%	93.7%	97%	103%	91.8%	92.4%	99.4%	110%
COc1cccc(Nc2ccnc3[nH]c4ccc([N+](=O)[O-])cc4c23)c1	64.5%	48.7%	84.3%	34.6%	30.7%	31.5%	30.4%	37%	25.7%	51.7%
